Screens: PubChem, several laboratories
AHR activator – human AHR activation. AID 2796. 2.5% of 320,000 active. P35869. activation, % at 5 µM. AHR-responsive luciferase reporter cells, luminescence; in the data active means activation above about 47%;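 further: 0% = vehicle wells and 100% = reference agonist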
KLK7 zymogen act – proKLK7 (human) activation, primary screen | P49862 | purified proKLK7, EDANS-DABCYL substrate fluorescence; 100% is mature enzyme control, 0% vehicle | activation, % at 7 µM | 0.9% of 370,000 active;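 active means activation above the mean of all tested compounds plus 3 SD, computed per campaign excluding outliers beyond control limits, cut at about 13% in these data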
ADAM10 inh – inhibits human ADAM10; O14672; 0.62% of 370,000 active; inhibition, % at 7 µM; recombinant ADAM10, EDANS/DABCYL FRET peptide cleavage, 3 h;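 active means inhibition above a per-campaign cutoff equal to the mean of compounds falling between control-based bounds plus 3 SD, cut at about 20% in these data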;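 further: 0% = DMSO wells while the 100% control is not disclosed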
Target sequence (O14672 214-748 limits assumed): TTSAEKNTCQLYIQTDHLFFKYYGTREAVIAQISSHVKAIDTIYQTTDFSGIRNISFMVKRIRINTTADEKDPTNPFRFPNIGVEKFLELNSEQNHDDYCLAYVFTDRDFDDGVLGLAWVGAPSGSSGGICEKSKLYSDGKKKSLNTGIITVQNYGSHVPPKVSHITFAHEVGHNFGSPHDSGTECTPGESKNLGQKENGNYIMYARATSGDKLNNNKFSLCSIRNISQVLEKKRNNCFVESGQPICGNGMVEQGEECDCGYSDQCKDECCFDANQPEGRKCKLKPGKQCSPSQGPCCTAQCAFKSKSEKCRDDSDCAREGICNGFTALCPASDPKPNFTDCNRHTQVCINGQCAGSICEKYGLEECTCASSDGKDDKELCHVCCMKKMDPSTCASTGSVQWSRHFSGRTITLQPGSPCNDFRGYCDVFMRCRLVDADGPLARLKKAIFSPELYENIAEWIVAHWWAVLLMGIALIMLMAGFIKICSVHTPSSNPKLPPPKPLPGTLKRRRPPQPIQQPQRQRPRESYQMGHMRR
GRIN3A LBD mod – modulators (binders) of human NR3A ligand-binding domain | NR3A LBD differential scanning fluorimetry, Tm shift; 0% = protein alone, 100% = glycine-bound protein | Tm shift relative to glycine control, % at 25 µM | 2.5% of 340,000 active;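 active means melting temperature shift of at least 10% of the positive control shift, at one fixed dose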
ADAM17 inh – ADAM17 inhibition, QFRET primary screen; inhibition, % at 6.95 µM; 0.83% of 370,000 active; recombinant ADAM17, EDANS/DABCYL FRET peptide cleavage;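 active means inhibition above the mean of compounds lying between control limits plus 3 SD, set per campaign, cut at about 8.5% in these data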;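 further: 0% = DMSO-only wells as the low control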
rCAG RNA binder – binds r(CAG) RNA repeats; r(CAG) RNA repeat, TO-PRO-1 dye displacement fluorescence; inhibition, % at 3 µM; 1.3% of 370,000 active;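 active means inhibition above the plate cutoff, the mean of all test compounds on that plate plus 3 SD, cut at about 35% in these data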;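 further: 0% = DMSO alone and 100% = 100 µM mitoxantrone as full dye displacement; higher means more dye released from RNA so lower well fluorescence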
rCAG binder conf – r(CAG) RNA repeat binding, confirmation. 70% of 4,300 active. shares compounds with rCAG RNA binder. TO-PRO-1 dye displacement fluorescence. inhibition, % at 3 µM;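 active means inhibition above a per-plate cutoff, the mean inhibition of sample wells plus 3 SD, cut at about 35% in these data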;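 further: loss of TO-PRO-1 fluorescence as compound displaces dye from 1x1 AA loop RNA; 0% = DMSO only wells and 100% = 100 µM mitoxantrone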
dCAG dye counter – disrupts DNA CAG TO-PRO-1 complex, flagging rCAG hits; shares compounds with rCAG RNA binder; d(CAG) DNA oligo TO-PRO-1 dye displacement, fluorescence; inhibition, % at 3 µM; 94% of 4,300 active; AID 652068;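 active means inhibition above its plate's cutoff, the mean test-well inhibition plus 3 SD, cut at about 4.8% in these data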;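 further: 0% = DNA dye mix with DMSO and 100% = 100 µM mitoxantrone; hits displace the dye from DNA and so lower well fluorescence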
dCAG dye DR – disrupts DNA CAG TO-PRO-1 complex in dose response; shares compounds with rCAG RNA binder; DNA CAG/GTC duplex TO-PRO-1 dye displacement fluorescence; IC50, µM; 20% of 250 active; AID 686960; in the data active means IC50 below about 10 µM
* hit, by the source's call; i = inactive; · = no result shown. Shown are actives, neighbours in structure and some others; about 7% of the full set was active somewhere.

SMILES	AHR activator	KLK7 zymogen act	ADAM10 inh	GRIN3A LBD mod	ADAM17 inh	rCAG RNA binder	rCAG binder conf	dCAG dye counter	others
CSc1nccc(N2CCN(c3ccc(F)cc3)CC2)n1	-8.7	0.0	-1.6	-0.9	-0.8	1.6	·	·
CCN(CC)S(=O)(=O)c1cccc(-c2n[nH]c(=S)n2/N=C/c2ccc(OC)cc2)c1	3.3	-0.3	13.3	-4.8	5.3	50.5*	45.9*	12.5*
CCOC(=O)c1c(NC(=O)C2C3CCC(O3)C2C(=O)O)sc2c1CCC(CC)C2 (stereo not given)	2.0	0.1	-12.0	-0.4	-1.5	24.6	·	·
COC(=O)c1ccc(C)c(NC(=O)CSc2sc3c(O)cc(=O)[nH]c3c2C#N)c1	5.5	-0.3	-11.7	-7.1	4.1	60.7*	44.7*	19.7*
Cc1cc(N2CCOCC2)n2cc(-c3ccc(F)cc3)nc2n1	1.0	3.9	-172.2	3.8	-64.0	-1.8	·	·
CCOC(=O)c1c(C)[nH]c(C(=O)N2CCN(c3ccc(OC)cc3)CC2)c1C	-0.4	0.5	-10.1	-3.7	-3.5	-4.7	·	·
CCN1CCN(CCCNC(=O)c2cc3cc4ccc(OC)cc4nc3o2)CC1	6.6	·	·	-4.3	·	·	·	·
N#CC1=C(S)N(c2ccccc2)C(c2ccc(-c3cc(Cl)ccc3Cl)o2)NC1=O (stereo not given)	2.0	-0.6	2.6	-0.2	-0.8	58.7*	54.8*	18.4*	dCAG dye DR=5.5*
COc1ccccc1-c1nc2ccccc2nc1-c1ccccc1OC	-2.1	0.7	-0.1	-5.2	0.1	-7.7	·	·
COc1ccc2oc(C(=O)N(C)CCOc3ccccc3)c(C)c2c1	7.1	-0.5	-6.7	1.8	0.0	-2.4	·	·
CC(c1ccccc1)N(CCC(c1ccccc1)C1CCOC(C)(C)C1)C(=O)c1ccco1 (stereo not given)	0.5	0.6	12.7	-2.6	2.7	-0.1	·	·
CC(C)(C)c1ccc(S(=O)(=O)N2CC(C(=O)O)Oc3ccc(Cl)cc32)cc1 (stereo not given)	2.6	-0.6	5.2	-4.3	-0.7	62.9*	63.3*	25.7*
COc1ccc(-c2csc(Nc3cc(C)ccn3)n2)cc1OC	-2.7	1.0	17.5	-0.9	1.8	6.9	·	·
Cc1noc(NS(=O)(=O)c2ccc(NC(=O)c3cc(-c4ccccc4Cl)nc4ccccc34)cc2)c1C	1.8	0.2	-2.1	0.5	0.0	83.3*	75.1*	34.2*	dCAG dye DR=8.53*
COc1cc(NC(=O)c2cc(OC)c(OC)c(OC)c2)c2ncccc2c1	·	-1.8	3.4	-0.7	-1.4	2.8	·	·
COc1ccccc1CNS(=O)(=O)c1c(C)cc(C)cc1C	·	0.0	2.9	·	0.9	1.8	·	·
CC1CCN(C(=O)c2ncn3c2C(=O)NC[C@@H]3C)CC1	·	-0.4	-11.9	·	-1.5	0.3	·	·
Cc1ccc(S(=O)(=O)Nc2ccc(Br)cc2C(NCC(=O)O)c2ccccc2)cc1 (stereo not given)	-0.3	0.6	5.7	1.2	0.0	72.7*	74.5*	26.0*	dCAG dye DR=i
Cc1c(Cl)cccc1NC(=O)CNc1cccc(C(F)(F)F)c1	0.8	0.0	2.8	-8.8	3.0	-3.8	·	·
CCOC(=O)c1c(-c2ccccc2Cl)csc1NC(=O)CSc1nc(C)cc(=O)[nH]1	5.1	0.0	5.5	-12.0	3.6	37.9*	45.0*	14.7*
O=C(N/N=C/c1c(O)n(-c2ccccc2Cl)c(=O)c2ccccc12)c1cccnc1	·	-3.2	-490.1	-4.9	-160.2	46.9*	29.8	8.0*
CO[C@H]([C@H](C)/C=C/N(C)C=O)[C@@H](C)C(=O)CC[C@H](C)[C@H](O)[C@H](C)[C@H]1OC(=O)/C=C/C(C)=C/C[C@H](O)C[C@@H]2C=CC[C@@H](C[C@H](OC)[C@@H](C)[C@@H](OC)C[C@@H](OC)[C@@H]1C)O2	·	·	16.4	·	2.4	·	·	·
COc1ccc(/C=N/NC(=O)c2[nH]c3ccc(Cl)cc3c2-c2ccccc2)c(C(=O)O)c1OC	0.8	0.9	-8.9	-1.6	-8.0	64.3*	65.7*	25.1*
CCCC(=O)N1CCC[C@]2(CC[C@@H](CCC(C)=O)O2)C1	·	0.3	-7.1	·	-2.9	2.9	·	·
Cc1ccc(-c2nnc(SCC(=O)Nc3ccc(OCc4ccccc4)cc3)n2-c2ccc(Cl)cc2)cc1	·	0.5	-1.6	·	1.7	5.8	·	·
SMILES	AHR activator	KLK7 zymogen act	ADAM10 inh	GRIN3A LBD mod	ADAM17 inh	rCAG RNA binder	rCAG binder conf	dCAG dye counter	others
Cc1ccc(S(=O)(=O)N2CCN(C(=O)c3cccn3C)CC2)cc1	·	-0.3	-4.8	·	-1.9	2.6	·	·
Cc1[nH]c2ccccc2c1/C=N\NC(=O)c1ccccc1Cl	·	0.3	2.7	·	-1.7	4.6	·	·
CC(=O)Nc1cccc(-c2csc(NCc3ccccc3)n2)c1	26.5	-0.2	5.7	-6.8	4.2	4.3	·	·
O=C(Nc1sc2c(c1C(=O)O)CCCCC2)c1ccccc1F	39.9	1.1	-8.1	-12.2	-6.7	35.5*	19.5	4.3
O=C(O)C1=CC[C@@H](c2ccc(Cl)cc2)N(S(=O)(=O)c2ccc(Cl)cc2)[C@H]1c1ccccc1	-0.3	0.3	2.1	-17.5	1.7	65.0*	68.5*	29.6*
O=C(O)CN1C(=O)/C(=C\c2ccccc2OCc2ccccc2)SC1=S	·	0.1	-3.2	·	-3.2	72.6*	73.4*	33.2*	dCAG dye DR=i
O=C(O)C1CCCN1c1nc(-c2ccc(Cl)c(Cl)c2)cc(C(F)(F)F)n1 (stereo not given)	2.6	0.3	-9.5	3.2	-2.8	43.6*	43.0*	12.2*	dCAG dye DR=>29.9
CCN(CC)S(=O)(=O)c1cccc(C(=O)N/N=C/c2cccc(O)c2O)c1	1.1	-0.8	10.8	-2.7	4.3	37.4*	33.0	13.0*
COc1ccccc1NC(=O)Cc1cccc2ccccc12	10.0	-0.2	1.1	0.4	-3.1	-1.6	·	·
COc1cc(C(=O)N=c2sc3c(C)ccc(OC)c3n2C)cc(OC)c1OC	32.2	-2.9	-20.4	-0.7	-11.8	2.8	·	·
CCCCCCc1c(C)c2ccc(OCC(=O)N[C@@H](Cc3ccccc3)C(=O)O)cc2oc1=O	-0.5	3.2	i	-3.2	-146.6	46.4*	75.6*	31.1*	dCAG dye DR=i
COc1ccc(C(=O)N(C)[C@H]2C[C@H]3c4[nH]c5c(-c6ccccc6)cccc5c4CCN3C(=O)[C@H]2[C@H](C)O)cc1	·	-0.6	-53.0	·	-14.2	2.2	·	·
COC(=O)[C@]12C[C@H](CC(=O)NCCC(C)C)C(=O)N(Cc3ccc4c(c3)OCO4)C1=C[C@H](C(C)(C)C)O[C@@H]2C	·	-0.5	10.6	·	1.4	0.4	·	·
C[C@H]1[C@@H](OC(=O)Nc2ccccc2C(F)(F)F)CC[C@@]23CCCN2C(=O)CCC[C@@H]13	·	·	3.1	·	-1.4	·	·	·
CCCC(C(=O)O)n1c(O)c(C=C2N=c3ccccc3=N2)sc1=S (stereo not given)	18.8	2.9	-139.0	-5.9	-37.9	57.8*	54.3*	17.3*
